# Compound activity: PubChem BioAssay, National Center for Advancing Translational Sciences (NCATS)
# KB-3-1 tox: KB-3-1 parental cell cytotoxicity | 1.4% of 400,000 active | KB-3-1 viability, CellTiter-Glo ATP luminescence, 72 h | Potency, µM (series often up to 46.1 µM), most hits filed as cytotoxic; further: on the % scale 0 is the no-effect control and ±100 the full control effect; nearly all actives have a fitted effect of over 60% in size
#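 Here the drug-naive KB-3-1 line serves as comparator for MDR sub-line selectivity; cells received compound titrations, 72 h at 37 °C, then CellTiter-Glo readout.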
# Gal4-VP16 FLuc: Gal4-VP16 reporter inhibition counter-screen; AID 2546; Potency, µM (titrated, usually from 53.6 µM), without a hit: at the top dose activity, negative = inhibition, actives largely listed as inhibitors; 3.5% of 310,000 active; Drosophila S2 Gal4-VP16 UAS-luciferase, luminescence, 20 h;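 further: Gal4-VP16 expression switched on by copper sulfate through the metallothionein promoter; on the % scale 0 is the no-effect control and ±100 the full control effect; nearly all actives have a fitted effect of over 50% in size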
# MCF10A rereplic: DNA re-replication induction in MCF 10a cells; MCF 10A DNA re-replication, Hoechst nuclear intensity, 48 h; Potency, µM (doses to about 46.1 µM), for the others: at the top dose activity, positive = re-replication, actives largely listed as activators; 2.9% of 350,000 active; further: % of control where 0% means no effect; nearly all actives have a fitted effect of over 50% in size
# RORgamma inh: ROR gamma (mouse) transcription inhibition; Drosophila S2 Gal4-RORgamma UAS-luciferase reporter, 20 h; Potency, µM (highest dose often 53.6 µM), for the others: top-dose activity change, negative = inhibition, most hits filed as inhibitors; AID 2551; P51450; 5.4% of 310,000 active; further: on the % scale 0 is the no-effect control and ±100 the full control effect; nearly all actives have a fitted effect of over 60% in size
# Target sequence (P51450 whole entry, looked up, the tested form may be a part): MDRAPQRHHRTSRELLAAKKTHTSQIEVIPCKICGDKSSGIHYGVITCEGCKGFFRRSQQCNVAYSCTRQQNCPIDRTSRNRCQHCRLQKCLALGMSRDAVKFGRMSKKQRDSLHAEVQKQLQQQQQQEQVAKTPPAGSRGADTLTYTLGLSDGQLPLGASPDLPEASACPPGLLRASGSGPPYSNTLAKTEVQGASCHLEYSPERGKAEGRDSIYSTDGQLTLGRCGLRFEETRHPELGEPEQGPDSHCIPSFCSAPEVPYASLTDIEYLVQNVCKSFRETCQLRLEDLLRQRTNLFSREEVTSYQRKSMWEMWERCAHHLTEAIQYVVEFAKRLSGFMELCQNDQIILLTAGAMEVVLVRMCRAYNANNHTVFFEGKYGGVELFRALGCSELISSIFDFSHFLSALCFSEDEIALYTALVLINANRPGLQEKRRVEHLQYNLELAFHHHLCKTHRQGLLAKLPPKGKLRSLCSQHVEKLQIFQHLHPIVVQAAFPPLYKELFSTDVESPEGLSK
#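 A Gal4/UAS one-hybrid system in insect cells: metallothionein-promoter Gal4–ROR gamma fusion plus Photinus luciferase reporter. Copper sulfate 700 uM final, 20 hr ambient incubation, luminescent detection after 10 min with reagent.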
# SW480 rereplic: inducers of DNA re-replication in SW480 colon cancer cells | AID 624297 | 1.8% of 340,000 active | Potency, µM (highest dose often 46.1 µM), inactives show at the highest dose re-replication activation, hits mostly activators | SW480 DNA re-replication, Hoechst DNA content imaging, 48 h; further: % of control where 0% means no effect; nearly all actives have a fitted effect of over 55% in size
#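 Image-based DNA-content assay: after two days of treatment, nuclei were labelled with the DNA dye Hoechst and imaged, and hits were compounds raising the count of nuclei showing high fluorescence intensity.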
# KB-V1 cytotox: KB-V1 MDR subline cytotoxicity. 3.4% of 400,000 active. Potency, µM (titrated, usually from 46.1 µM), most hits filed as cytotoxic. KB-V1 MDR cells viability, CellTiter-Glo, 72 h; further: on the % scale 0 is the no-effect control and ±100 the full control effect; nearly all actives have a fitted effect of over 60% in size
#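 Following 72 h at 37 degrees C with compound, KB-V1 cell viability was read by CellTiter-Glo luminescence, medium being phenol-red-free DMEM plus 10% FBS; concentration-response parameters came from normalized, curve-fitted qHTS data.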
# * hit, by the source's call; i = inactive; ? = inconclusive; . = not tested or not shown; [ ] = dose if it differs, or a comment. In the library only some 10% were active in any assay of this set; here they are far more common. The call rests on the fitted dose curve; in most records, active means well fitted curve in the direction sought with a large enough effect; inconclusive means small, poorly fitted or top-dose-only effect, or another doubt; inactive means no such curve, though single readings can be large; an effect the other way counts as inactive or inconclusive. Potency means the concentration at half of the fitted maximal effect.
SMILES,KB-3-1 tox,Gal4-VP16 FLuc,MCF10A rereplic,RORgamma inh,SW480 rereplic,KB-V1 cytotox
CCNc1ncc2nc(-c3ccc(OC)cc3)c(=O)n(-c3ccc(OC)cc3)c2n1,.,-3%,.,-31%,.,.
COc1cccc(C(=O)Oc2c(Br)cc(Br)cc2/C=N/NC(=O)c2cc(C)[nH]n2)c1,i,22µM*,?,-16%,-2%,?
Cc1cccc(N2C(=O)CS/C2=N\NC(=O)c2ccc(Br)cc2)c1C,i,1%,4%,-29%,11%,i
Cc1c(Cl)c([N+](=O)[O-])nn1CC(=O)NC(C)c1ccccc1 (stereo not given),i,.,-6%,.,-5%,i
CC(C)NC(=O)c1cc(-c2cccs2)nc2ccccc12,i,-13%,-1%,10%,-36%,i
O=c1c2ccccc2nc(-c2ccc([N+](=O)[O-])cc2)n1O,i,4µM*,3%,4%,?,?
COc1ccc(-c2nc(CSCC(=O)NCc3ccco3)c(C)o2)cc1,i,?,-1%,?,-7%,13µM*
Cc1ccc(NC(=O)C2CCC(CNC(=O)[C@@H]3Cc4ccccc4CN3)CC2)cc1 (stereo not given in full),i,-14%,3%,-37%,2%,i
Nc1ccc(Nc2ccccc2)c(Cl)c1,i,5%,14%,13%,0%,i
Cc1cc(C)nc(N/N=C/c2ccc(Cl)cc2)n1,i,-11%,?,10%,3%,?
CSc1nccc(N2CCN(c3ccc(F)cc3)CC2)n1,i,13µM*,20%,?,-1%,?
CCOC(=O)c1c(-c2ccc(C)o2)csc1NC(=O)CSc1nnnn1-c1ccccc1,i,7.9µM*,10%,11µM*,-4%,i
O=[N+]([O-])c1ccccc1/C=C/C=N/n1c(-c2cc(-c3ccccc3)n[nH]2)n[nH]c1=S,i,-19%,?,?,-112%,i
O=C(CCCN1C(=O)/C(=C/c2ccccc2Cl)SC1=S)Nc1ccccn1,i,?,?,1.8µM*,8%,?
Cc1cnc(C(=O)O)cn1,.,4%,-1%,-15%,-4%,.
Nc1nc(N)c2c(ccc3c2ccn3Cc2cccc([N+](=O)[O-])c2)n1,0.58µM*,.,.,.,.,1.8µM*
COc1ccc(C2=Nc3ccccc3N(C(=O)c3ccc(C(F)(F)F)cc3)C2C(=O)Nc2ccc3c(c2)OCCO3)cc1 (stereo not given),i,.,.,.,.,i
COc1ccc(-n2cnc3cc(C(=O)NCCC4=CCCCC4)ccc32)cc1,i,.,.,.,.,i
N=C1/C(=C\c2ccc(OC(=O)c3ccccc3)cc2)C(=O)N=C2SC(N3CCOCC3)=NN12,i,?,-4%,?,2%,i
Cc1cc(C)c(NC(=O)CNC(=O)CN(C)Cc2ccc(Br)s2)c(C)c1,i,.,2%,.,-3%,16µM*
O=C1[C@H]2[C@H]3[C@H](O)[C@H](O)C/C(=N/OCc4ccccc4)[C@H]3CC[C@@H]2C(=O)N1Cc1ccc2c(c1)OCO2,.,-4%[10 µM],.,22%[10 µM],.,.
Cc1ccc(C)c(OCC(=O)N/N=C/c2c(C)nn(-c3ccccc3)c2Cl)c1C,?,?,?,-8%,?,8.2µM*
COc1ccc(/C=C/C(=O)O)cc1COc1cccc(C)c1,i,3%,17%,-19%,3%,i
COc1ccc(Cl)cc1NC(=O)CN(C)C(=O)c1ccc(N2CCCCC2)c([N+](=O)[O-])c1,15µM*,.,-2%,.,4%,?
Cc1nc2cnc(Oc3cccc(Cl)c3)nc2n(Cc2ccc(F)cc2)c1=O,.,-7%,.,?,.,.
SMILES,KB-3-1 tox,Gal4-VP16 FLuc,MCF10A rereplic,RORgamma inh,SW480 rereplic,KB-V1 cytotox
Cc1noc(Cn2c(=O)c3ccccc3n(CC(=O)Nc3ccc(C(C)C)cc3)c2=O)n1,i,.,.,.,.,i
O=[N+]([O-])O[C@H]1CO[C@H]2[C@@H]1OC[C@H]2O,.,-3%,-1%,9%,1%,.
Cc1ccc(-n2ncc(Br)c(Br)c2=O)cc1,?,2.8µM*,?,5µM*,-19%,i
Cc1ccc(-c2nc3c(c(=O)[nH]c(=O)n3Cc3ccccc3)n2Cc2ccccc2)o1,i,1%,?,20%,?,?
Cc1ccc(-c2noc(/C=C/c3ccccc3)n2)cc1,i,-1%,-8%,-20%,-2%,i
Cc1ccc(-n2c(C)cc(/C=N/NC(=O)c3ccncc3)c2C)c(C)c1,i,-6%,?,19%,9%,i
CC(C)C[C@H](NC(=O)c1nc[nH]c1C(=O)N1CCc2ccccc2C1)C(=O)OC(C)(C)C,i,?,-5%,11µM*,1%,i
COc1ccc(CCCc2nc3ccccc3[nH]2)cc1,i,16%,-2%,-2%,-12%,i
COc1ccc(CCNC(=O)C2CCC(=O)N2Cc2ccccc2Cl)cc1OC (stereo not given),i,4%,-6%,26%,17%,i
O=C(Nc1ccc(C(=O)N2CCN(c3cccc(Cl)c3)CC2)cc1)c1nsc2ccccc12,i,.,.,.,.,i
O=[N+]([O-])c1ccc(/C=N/NC(=S)Nc2ccc(Cl)cc2Cl)s1,?,?,?,?,21µM*,?
COc1ccc(CCn2c(C)cc(C(=O)CN3C(=O)C(=O)N(Cc4ccco4)C3=O)c2C)cc1,5.8µM*,.,12%,.,143%,i
COc1ccc(-n2c(C)cc(C(=O)CSc3ccc(NC(C)=O)cc3)c2C)cc1,i,?,16µM*,?,13%,?
CCN1/C(=C/C=C/c2sc3ccccc3[n+]2CC)Sc2ccccc21,16µM*,?,-6%,?,-8%,?
COc1ccccc1C(=O)Nc1ccc(Cc2ccncc2)cc1,?,?,-37%,?,4%,9.2µM*
Cc1ccc(C)c(N2C(=N)S/C(=C\c3ccc(-c4ccccc4C(=O)O)o3)C2=O)c1,i,0%,18µM*,18%,-19%,i
C/C(=N\NC(=O)C(O)c1ccccc1)c1ccc(Cl)s1 (stereo not given),i,-11%,11%,1%,21%,i
O=C(C[N+]1(CCc2ccccc2)CCOCC1)c1ccccc1,i,.,.,.,.,i
CC(=O)N1CCN(S(=O)(=O)c2cccc(C(=O)Nc3nc4ccccc4[nH]3)c2)CC1,i,-23%,-1%,?,0%,?
CN1/C(=C/C(=O)c2nc(S(C)(=O)=O)ncc2Cl)C(C)(C)c2ccccc21,?,5.6µM*,?,3.2µM*,12µM*,?
C/C(=N\N=C1/NC(=O)C(C)S1)c1ccco1 (stereo not given),i,-18%,-2%,11µM*,-12%,i
Cc1ccc(S(=O)(=O)NCCC(=O)Nc2ccc(Cl)c(Cl)c2)cc1C,i,11µM*,16%,?,0%,?
O=C(CC1Sc2ccccc2NC1=O)NNc1ccc(F)cc1 (stereo not given),.,.,?,.,8%,.
COc1ccc2c(c1)CC(C(=O)Nc1ccc(Br)c(C)c1)CO2 (stereo not given),i,.,.,.,.,i
CCc1ccccc1NC(=O)Nc1cc(C(=O)NCc2ccc(OC)cc2)ccc1N1CCCC1,i,.,.,.,.,i
CCN(CC)c1ccc(/C=N/N2C(=O)c3ccccc3C2=O)c(O)c1,i,-10%,?,32%,-541%,i
COc1cc(OC)cc(C(=O)Nc2ccc(N3CCN(C(=O)c4cccs4)CC3)cc2)c1,7.3µM*,3%,18µM*,25%,?,8.2µM*
